# Test results as given in the supplement of paper PMC10981050.
# System: OCI-AML2
# Assay: cell viability relative to vehicle control; higher = less cytotoxic
# Settings: 10 µM; SRSF2 genotype: wt/wt
# Outline: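 After removal of identity-inconsistent compounds, the Selleck bioactive, kinase and epigenetic probe libraries were screened on CRISPR-edited mutant clones and isogenic wild-type clones of four leukaemia lines. Plates were 384-well, each well holding 2000 cells in 50 µL medium and receiving a single 10 µM acoustically dispensed dose. CellTiter-Glo luminescence was read 48 h later, after the supernatant was taken off. Genedata Screener was used to express viability as percent of the on-plate vehicle control.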
row,Compound,cell viability
1,O=C(O)c1ccc(C=C2SC(=S)N(c3cccc(C(F)(F)F)c3)C2=O)cc1,97.9%
2,Cc1cn([C@H]2C[C@H](O)[C@@H](CO)O2)c(=O)[nH]c1=O [Thymidine],99.9%
3,C[C@]12CC[C@@H]3c4ccc(OC(=O)c5ccccc5)cc4CC[C@H]3[C@@H]1CC[C@@H]2O [Estradiol Benzoate],46.7%
4,O=C(O)c1ccc(Cl)cc1O [4-Chloro-2-hydroxybenzoic acid],115%
5,C[C@H]1O[C@@H](Oc2c(-c3cc(O)c(O)c(O)c3)oc3cc(O)cc(O)c3c2=O)[C@@H](O)[C@@H](O)[C@@H]1O [Myricitrin (Myricitrine)],94.3%
6,OC[C@H]1O[C@H](OCC2O[C@@H](O)[C@H](O)[C@@H](O)[C@@H]2O)[C@H](O)[C@@H](O)[C@H]1O (stereo not given in full) [Melibiose],103%
7,CO[C@@]12[C@H](COC(N)=O)C3=C(C(=O)C(C)=C(N)C3=O)N1C[C@@H]1N[C@@H]12 [Mitomycin C],0.98%
8,CN1C(C(=O)Nc2ccccn2)=C(O)c2ccccc2S1(=O)=O [Piroxicam (Feldene)],105%
9,NC(=O)c1cn(Cc2c(F)cccc2F)nn1 [Rufinamide (Banzel)],103%
10,O=c1c(-c2ccc(O[C@@H]3O[C@H](CO)[C@@H](O)[C@H](O)[C@H]3O)cc2)coc2cc(O)cc(O)c12 [Sophoricoside],105%
11,CCOc1cc([C@@H](CS(C)(=O)=O)N2C(=O)c3cccc(NC(C)=O)c3C2=O)ccc1OC,94.7%
12,Cc1cc2c(C(=O)NCC(C)c3ccccc3)c(O)c(O)cc2c(O)c1-c1c(C)cc2c(C(=O)NCC(C)c3ccccc3)c(O)c(O)cc2c1O (stereo not given) [Sabutoclax],36%
13,O=S(=O)(NCCSSCCNS(=O)(=O)c1cc(Cl)ccc1Cl)c1cc(Cl)ccc1Cl,52.5%
14,CCN(CC)c1ccc2cc(C(=O)O)c(=O)oc2c1 [7-(Diethylamino)coumarin-3-carboxylic acid],103%
15,CCOC(=O)[C@H](CCc1ccccc1)N[C@@H](C)C(=O)N1[C@H](C(=O)O)C[C@@H]2CCC[C@@H]21 [Ramipril (Altace)],86.3%
16,O=c1oc2c(O)c(O)cc3c(=O)oc4c(O)c(O)cc1c4c23 [Ellagic acid],101%
17,OCC1OC(OC2OC(CO)C(O)C(O)C2O)C(O)C(O)C1O [D-(+)-Trehalose Anhydrous],102%
18,O=c1[nH]cnc2[nH]ncc12 [Allopurinol Sodium (Aloprim)],95.1%
19,Cc1cc(C2CCCCC2)n(O)c(=O)c1 [Ciclopirox (Penlac)],16.3%
20,CC(=O)CCc1ccccc1 [Benzylacetone],94.8%

row,Compound,cell viability
1,Clc1ccc(C(Cn2ccnc2)OCc2c(Cl)cccc2Cl)c(Cl)c1 (stereo not given) [Isoconazole nitrate (Travogen)],69.7%
2,COc1c(O)c(C)cc2c1C(=O)c1c(O)cccc1C2=O [Obtusifolin],92.6%
3,NCCOCCOCCNC(=O)Cc1ccc(Nc2nc(NCc3ccc(F)cc3)nc(NCC3CCCCC3)n2)cc1 [AP-III-a4 (ENOblock)],79.6%
4,CC(=O)OC(CC(C)C1=C2CC(O)C3C4(C)CCC(=O)C(C)(C)C4CCC3(C)C2(C)CC1)C1OC1(C)C (stereo not given) [Alisol B Acetate],68.6%
5,O=C(c1cccc(Cl)c1F)N1CCN(Cc2cccc(Nc3nccs3)n2)CC1,44.1%
6,O=C(/C=C/n1cnc(-c2cc(C(F)(F)F)cc(C(F)(F)F)c2)n1)N1CC(F)(F)C1,2.6%
7,CC(=O)Cc1cc(=O)c2c(C)cc(O)c([C@@H]3O[C@H](CO)[C@@H](O)[C@H](O)[C@H]3O)c2o1 [Aloesin],105%
8,CCOC(=O)c1c(C)n(C)c2ccc(O)cc12 [Mecarbinate],98.1%
9,CC(/C=C/C=C(\C)C(=O)O[C@@H]1O[C@H](CO)[C@@H](O)[C@H](O)[C@H]1O)=C\C=C\C=C(C)\C=C\C=C(/C)C(=O)O[C@@H]1O[C@H](CO[C@@H]2O[C@H](CO)[C@@H](O)[C@H](O)[C@H]2O)[C@@H](O)[C@H](O)[C@H]1O [Crocin II],106%
10,Cc1c(C)c(NCC(=O)N(C)C2CCN(Cc3ccc(C(N)=O)cc3)CC2)c(C)c(C)c1N,103%
11,C[C@@H]1C[C@H]2[C@@H]3CCC4=CC(=O)C=C[C@]4(C)[C@@]3(Cl)[C@@H](O)C[C@]2(C)[C@@]1(OC(=O)c1ccco1)C(=O)CCl [Mometasone furoate],118%
12,N=C(N)c1ccc(OCCCCCOc2ccc(C(=N)N)cc2)cc1 [Pentamidine isethionate],57.8%
13,CC(=O)OC/C=C(/C)CCC=C(C)C [Neryl acetate],103%
14,CN1CCN(CCCN2c3ccccc3Sc3ccc(C(F)(F)F)cc32)CC1 [Trifluoperazine 2HCl],46.7%
15,COc1ccc2[nH]cc(CCNC(C)=O)c2c1 [Melatonin],103%
16,Clc1cccc(-c2nnnn2Cc2cccnc2)c1Cl,116%
17,C[C@@]12C[C@H](c3ccoc3)O[C@@]13C[C@H](OC3=O)[C@H]1[C@H]2C[C@@H]2C[C@H]1C(=O)O2 [Diosbulbin B],101%
18,COc1c(O[C@@H]2O[C@H](CO)[C@@H](O)[C@H](O)[C@H]2O)cc2occ(-c3ccc(O)cc3)c(=O)c2c1O [Tectoridin],97.8%
19,COc1ccc(C2CNC(=O)C2)cc1OC1CCCC1 (stereo not drawn) [S-(+)-Rolipram],103%
20,O=C(O)[C@]1(Cc2cccc(Nc3nccs3)n2)CC[C@@H](Oc2cccc(Cl)c2F)CC1,24.8%
